Assay outcomes deposited in PubChem by several laboratories.
FBA Mtb inh – Mtb FBA enzyme inhibitors, primary screen, biochemical, fluorescence, strain H37Rv; Fructose-bisphosphate aldolase (Mycobacterium tuberculosis (strain ATCC 25618 / H37Rv)), …; purified M. tuberculosis FBA, fluorescence read-out; inhibition, % at 1 µM; 360,000 tested, 2.3% active; AID 588726, 2011;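 also: 0% = vehicle and 100% = reference inhibitor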
Mtb hypoxia inh – PubChem AID 1159583; M. tuberculosis hypoxia-regulated fluorescent reporter, fluorescence; fluorescence inhibition, % (concentration not given with the values); 300,000 tested, 0.1% active; in the data active = fluorescence inhibition mostly above about 23%, no sharp cut-off; inactive = mostly below about 17%
VHR inh abs – VHR1 phosphatase inhibitors, primary screen, biochemical, absorbance, uHTS. Dual specificity protein phosphatase 3 (Homo sapiens), P51452. recombinant VHR phosphatase, pNPP absorbance. inhibition, % at 13.3 µM. 290,000 tested, 0.52% active. AID 1654, 2009; in the data active = inhibition above about 50%
Target sequence (P51452 whole entry, looked up): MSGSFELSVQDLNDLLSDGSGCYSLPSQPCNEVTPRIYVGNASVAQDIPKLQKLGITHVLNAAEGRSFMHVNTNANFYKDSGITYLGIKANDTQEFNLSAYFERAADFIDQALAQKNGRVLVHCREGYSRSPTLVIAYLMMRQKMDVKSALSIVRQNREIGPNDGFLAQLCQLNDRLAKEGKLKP
Mtb betalactam – beta-lactam sensitization of Mtb H37Rv, H37Rv; AID 434955, 2010; inhibition, % at 25 µM; M. tuberculosis H37Rv growth with meropenem, percent inhibition; 330,000 tested, 0.27% active; call rule not given here;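 also: growth measured after seven days incubation then overnight dye step; 0% = bacteria only wells and 100% = bacteria with antibiotic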
GDH-TPI counter-1 – GDH-TPI coupling enzyme inhibitors, primary screen, artefact control for M. tuberculosis FBA inhibitor project, biochemical, absorbance, full deck | inhibition, % at 4.8 µM | GDH-TPI coupled enzyme counterscreen, NADH absorbance | 360,000 tested, 1.2% active; in the data active = inhibition above about 30%;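 also: 0% = DMSO wells and 100% = wells lacking the enzyme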
Mtb FBA confirm – M. tuberculosis aldolase blockers, biochemical, fluorescence, strain H37Rv, confirmation; AID 651616, 2012; shares compounds with FBA Mtb inh; purified M. tuberculosis FBA, fluorescence read-out; 5,600 tested, 78% active; inhibition, % at 1 µM;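 also: 0% = vehicle wells and 100% = reference inhibitor wells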
GDH-TPI counter-2 – GDH-TPI coupling enzyme inhibitors, artefact control for M. tuberculosis FBA inhibitor project, biochemical, fluorescence, high throughput. GDH-TPI coupled enzyme counterscreen. shares compounds with FBA Mtb inh. AID 652141, 2013. 5,600 tested, 81% active. inhibition, % at 1 µM; in the data active = inhibition above about 10%
* hit, by the source's call; / = no result shown; + = active, no number. Hits are enriched below; roughly 3.6% of the tested compounds scored in any of these assays. Rule as the data show it, unless noted: active = inhibition above about 27%; inactive = the rest.

SMILES	FBA Mtb inh	Mtb hypoxia inh	VHR inh abs	Mtb betalactam	GDH-TPI counter-1	Mtb FBA confirm	GDH-TPI counter-2
CC1=C(Cl)C2=NS(=O)(=O)CCN2C=C1Cl	89*	-11	14	3	8	159*	116*
COc1ccc(C(=O)NCC2CCCO2)cc1 (stereo not given)	3	-1	-5	-7	4	/	/
O=C(CC1CC=CCCC(=O)OCC(Cc2ccccc2)NC1=O)NC(CO)Cc1ccccc1 (stereo not given)	/	3	/	/	/	/	/
c1cc(-c2cc3nc(NCC4CC4)ccn3n2)ccc1OCCN1CCOCC1	37*	/	/	/	-2	69*	72*
COc1cc(S(=O)(=O)Nc2ccc(C)cc2)ccc1N=Cc1c(C)c(C#N)c(=O)n(C)c1O	-3	/	2	6	20	/	/
Cc1cc(-c2ccc(Cl)cc2)n2ncnc2n1	28*	2	-1	0	10	101*	91*
Clc1ccc(-c2nc3ccccc3[nH]2)cn1	72*	17	17	1	3	97*	84*
CCOC(=O)c1cc(-c2ccc(OC(F)F)cc2)nc2nc(SC)[nH]c(=O)c12	72*	13	5	0	29	101*	88*
Nc1nc2ccccc2n1N=Cc1ccc([N+](=O)[O-])s1	/	1	/	/	/	/	/
Cc1cccc(-c2cc3nc(C)cc(N4CC(C)CC(C)C4)n3n2)c1 (stereo not given)	67*	/	0	9	10	56*	30*
Nc1nc2c(ncn2-c2ccccc2)c(=O)[nH]1	1	8	/	/	10	/	/
COc1cccc(-c2nc(CS(=O)(=O)CC(=O)NCCCN3CC(C)CC(C)C3)c(C)o2)c1 (stereo not given)	4	11	106	-4	9	/	/
COC(=O)c1ccc(/C=C/c2ccc3cccc(OC)c3n2)cc1	60*	8	24	57	37*	+	+
CC(C)[C@H](NC(=O)C1CC(=O)N(c2ccc3c(c2)OCCO3)C1)C(=O)NC1CCCC1 (stereo not given in full)	96*	8	3	-2	-3	+	+
Cn1c2ccccc2c(=O)c2ccc(C#Cc3ccccn3)cc21	/	-21	71	12	/	/	/
COc1ccc(C2C=CCN(CC(C)C)CC(=O)N2Cc2ccc(F)cc2)cc1 (stereo not given)	/	19	/	/	/	/	/
CCCNC(=O)N1C2=NC(C(=O)OC)=C(C(=O)OC)C3N(Cc4ccccc4)c4ccccc4[C@]23CC1CO (stereo not given in full)	/	2	/	/	/	/	/
COc1cccc2[nH]c(C(=O)NCC3CCCO3)cc12 (stereo not given)	32*	-9	1	-4	-7	126*	97*
Cc1ccc(CNC(=O)c2cc3c(=O)n4ccccc4nc3n(Cc3ccco3)c2=N)cc1	63*	-3	36	63	22	54*	48*
c1ccc(N2N=C(c3cccs3)CC2c2ccco2)cc1 (stereo not given)	78*	/	17	-5	20	14	10*
CCc1ccc(OCC(=O)Nc2ccc(-c3nc4ccccc4o3)c(O)c2)cc1	5	/	15	50	2	/	/
CC(=NNC(=S)Nc1ccccc1)C1Cc2ccccc2C(=O)O1 (stereo not given)	/	15	/	/	/	/	/
NC(=O)C1CC2(CC(c3cccc(NC(=O)C4CCC(=O)N4)c3)=NO2)CN1C(=O)c1cc([N+](=O)[O-])cc([N+](=O)[O-])c1 (stereo not given)	/	5	/	/	/	/	/
COc1ccc(CCNC(=O)c2ccc3c(c2)N(Cc2ccccc2)CCS3)cc1OC	64*	11	-9	0	10	100*	83*
O=C(N/N=C/c1cc(Cl)ccc1O)c1ccc(Br)cc1	27*	/	10	1	12	78*	57*
Cc1cc(C(=O)NN=Cc2ccc(N(C)C)cc2)c2ccccc2n1	/	-3	/	/	/	/	/
